Compound activity deposited in PubChem BioAssay by National Center for Advancing Translational Sciences (NCATS).
NS1 inh – inhibitors of influenza NS1 protein function | Potency, µM (series often up to 46.1 µM), for the others: at the highest dose activity, positive = more growth | 270,000 tested, 0.4% active; calls by dose curve; also: actives are rising curves; nearly all actives have a fitted effect of over 50% in size
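In this qHTS, NS1 from influenza A is expressed in budding yeast, where it slows growth. Cells are switched from glucose to 2% galactose medium (pH 6.0, -URA), treated with compound, and growth recovery is read at OD600.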
Sm TGR block – inhibitors of Schistosoma mansoni thioredoxin glutathione reductase | 360,000 tested, 3% active | purified TGR, DTNB reduction, TNB absorbance 405 nm | Potency, µM (series often up to 114 µM), for inactives: at the top dose activity change, negative = inhibition, most hits filed as inhibitors | AID 485364; also: % is scaled to controls: 0 for no effect and ±100 for the full control effect; nearly all actives have a fitted effect of over 60% in size
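Kinetic colorimetric format: TGR-catalysed, NADPH-driven DTNB reduction monitored via TNB absorbance. Enzyme dispensed at 20 nM; compound exposure 15 min at room temperature before reaction start.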
Pf growth 48h – inhibits P. falciparum growth in the first generation, 48 h. 310,000 tested, 5.9% active. P. falciparum luciferase growth in erythrocytes, 48 h. Potency, µM (series often up to 28.7 µM), without a hit: top-dose activity change, negative = inhibition, hits mostly inhibitors; also: % is scaled to controls: 0 for no effect and ±100 for the full control effect
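Luciferase-expressing parasites in RBCs, 2% Hct / 0.1% parasitemia final; RPMI 1640 + 0.5% Albumax; 37 C, 5% CO2, one generation; luminescence read-out, lower signal = inhibition.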
AMA1-RON2 inh – disrupts binding of P. falciparum AMA1 to RON2; Potency, µM (highest dose often 58.2 µM), for the others: at the top dose activity change, negative = inhibition, usual class: inhibitors; 360,000 tested, 0.2% active; AlphaScreen AMA1-biotinylated RON2 peptide binding;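 also: 0% = vehicle wells and -100% = peptide control; nearly all actives have a fitted effect of over 45% in size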
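AMA1 (3D7) with his tag at 25 nM final met compounds first, then biotinylated RON2 peptide at 25 nM; detection used donor plus acceptor beads, 10 µg/mL apiece, read by AlphaScreen after 30 min at room temperature.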
Pf growth 96h – P. falciparum growth inhibition at 96 hour, primary screen for plastid delayed-death inhibitors; 320,000 tested, 6.9% active; AID 504834; Potency, µM (titrated, usually from 28.7 µM), for inactives: top-dose activity change, negative = inhibition, actives largely listed as inhibitors; P. falciparum luciferase reporter growth, 96 h; also: % is scaled to controls: 0 for no effect and ±100 for the full control effect
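96 h incubation, 37 C, 5% CO2, of luciferase-reporter P. falciparum-infected RBCs (2% hematocrit, 0.05% parasitemia final) with test compounds; endpoint luminescence.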
* marks the source's active call; other numbers are inactive results; ? = inconclusive; nt = no result given; ! = repeats disagree; [ ] = remark or other dose. In the library only some 11% were active in any assay of this set; here they are far more common. Unless noted, calls follow the shape of the dose curve; as a rule, active = well fitted curve in the direction sought with a large enough effect; inconclusive = small, poorly fitted or top-dose-only effect, or another doubt; inactive = no such curve, though single readings can be large; an effect the other way counts as inactive or inconclusive. Potency is read from the fitted curve at half-maximal effect.

SMILES	NS1 inh	Sm TGR block	Pf growth 48h	AMA1-RON2 inh	Pf growth 96h
CCc1ccc(Nc2n[n+](-c3ccccc3)c(-c3ccc(OC)c(Br)c3)s2)cc1	10%	-2%	1%	42%	4.7µM*
CCC(C)N(C(=O)COc1ccccc1C#N)C1CCS(=O)(=O)C1 (stereo unspecified)	nt	6%	2%	6%	?
O=C(COc1ccccc1-c1ccccc1)N/N=C/c1ccc2ccccc2c1	1%	1%	-2%	8%	2.3µM*
CCCc1cc(NCCCN(C)C)n2c(nc3ccccc32)c1C#N	-1%	40µM*	?	-10%	-24%
OC(COc1ccc(F)cc1Cl)CN1CCC(Cc2ccccc2)CC1 (stereo unspecified)	-4%	-10%	12µM*	-6%	?
CC(=O)N=c1c(C#N)cc2c(=O)n3cccc(C)c3nc2n1CCCOC(C)C	2%	-3%	?	0%	10µM*
ClC(Cl)(Cl)c1nc2ccccc2n2nncc12	-37%	2%	0.33µM*	20%	?
CCCn1c(C)nc2c(c1=O)c1nc3ccccc3nc1n2-c1ccc2c(c1)OCCO2	19%	nt	nt	nt	nt
CCC(C)NC(=O)c1cccc(NC(=O)c2nsc3ccccc23)c1 (stereo unspecified)	nt	1%	nt	nt	nt
CC(C)Oc1ccc(C(=O)Nc2ccc(N3CCCCC3)cc2)cc1	15%	4%	?	4%[11.6 µM]	?
Cc1c(C=N)c(O)n(C)c(=O)c1C#N	1%	2%	-5%	9%	27%
Cc1ccc(-n2c(C)c([N+](=O)[O-])c3ccc(O)c(CN(C)C)c32)cc1	?	-8%	13µM*	-9%	nt
O=C(c1ccco1)N1N=C(c2ccc(Cl)cc2)CC1(O)C(F)(F)F (stereo unspecified)	7%	13%	-9%	0%	?
COc1ccc(S(=O)(=O)N2CCOC23CCN(S(=O)(=O)c2ccc(C)cc2)CC3)cc1	nt	-26%	15µM*	-15%	?
COC(=O)C1=NNC2C(=O)N(C3CCCCC3)C(=O)C12 (stereo unspecified)	4%	1%[57.1 µM]	15%	-4%	3.3µM*
O=c1oc2c(CN3CCOCC3)c(O)c(Cl)cc2c2c1CCC2	-4%	0%	1µM*	nt	2%
COc1ccc(OCC(=O)Nc2nonc2NC(=O)COc2ccc(OC)cc2)cc1	-3%	11%	58%	25%	9.3µM*
CN(CC(=O)Nc1cccc(F)c1)CC(=O)Nc1cccc(S(=O)(=O)N(C)c2ccccc2)c1	nt	nt	nt	-8%	nt
CCC1=C(OC(=O)N(CC)CC)N2C(=O)OC(=NCCOC)[C@]2(Cc2ccccc2)[C@H]2C1=CC[C@H]1C(=O)N(CC)C(=O)[C@H]12	-4%	-18%	13µM*	6%	?
CCOC(=O)C1CCN(C(=O)Cn2nc(CC)n3c(cc4sccc43)c2=O)CC1	nt	4%	nt	nt	nt
O=C(N=C1SC2CS(=O)(=O)CC2N1Cc1ccccc1Cl)C1CCCO1 (stereo unspecified)	-9%	6%	6%	0%	28%
CCOC(=O)c1c(C)n(Cc2ccccc2)c2ccc(OCC(O)Cn3nc(C)cc3C)cc12 (stereo unspecified)	15%	0%	12µM*	6%	9%
Cc1cc(C(=O)COC(=O)/C=C/c2cccc(Br)c2)c(C)n1C	nt	-20%	?	?	21%
CSCCC(NC(=O)c1ccccc1Cl)C(=O)Nc1cccc(S(=O)(=O)N2CCCC2)c1 (stereo unspecified)	nt	-17%	12µM*	2%	?
CCC(CC)C(=O)Nc1cccc(-c2nc3cccnc3s2)c1	nt	-5%	nt	nt	nt
SMILES	NS1 inh	Sm TGR block	Pf growth 48h	AMA1-RON2 inh	Pf growth 96h
COc1ccc(/C=C/S(=O)(=O)NCc2ccccc2)cc1OC	nt	-7%	12µM*	3%	39%
COc1ccc(NC(=O)CSCC(=O)OCc2cccc(OC)c2OC)cc1	nt	4%	7%	8%	1%
COc1ccc(O[C@H]2C=C[C@@H](c3ccccc3)O[C@@H]2COC(=O)CCC(C)=NO[C@@H]2O[C@H](COC(C)=O)[C@@H](OC(C)=O)[C@H](OC(C)=O)[C@H]2OC(C)=O)cc1	?	-29%	-5%	nt	?
COc1cccc(/C(C#N)=C/c2c(-c3ccc(Cl)cc3)nc3c(C)cccn23)c1	-4%	16%	1.3µM*	-29%	?
COc1ccc(S(=O)(=O)Oc2ccc3ccccc3c2)cc1	-21%	7%	42%	1%	?
COc1ccccc1CNC(=O)C1(C)CCN1C(=O)C1(c2ccccc2)CC1 (stereo unspecified)	nt	nt	nt	-2%	nt
CN1C(=O)N(C)C(=O)C2(Cc3ccccc3N3CCCC32)C1=O (stereo unspecified)	6%	?	0%	-9%	0%
